In PubChem BioAssay AID1159580 (chemical genetic matrix, 2015):
Values joined by “and” are separate entries in the source; they are usually repeats but may differ in a detail not shown here. Equal entries are not always repeated. The whole screen tested about 5,500 compounds, of which about 2,000 (36%) were called active. Another 18% or so got no clear call; they are omitted. Rule as the data show it: active = normalized growth mostly below about 0.91 (no sharp cut-off); inconclusive = no clear call, values can overlap the other calls; inactive = mostly above about 0.92. The list shows a part of the results.

Assay: chemical genetic growth profiling, strain panel (AID 1159580);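 also: tested at 20 µM; growth read once vehicle control cultures reached saturation at 30 °C; 1 = growth at the plate median or of vehicle wells; lower values mean less growth of the strain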
Conditions: S. cerevisiae deletion strains, growth OD

Measured: normalized growth

C[N+](C)(C)CC(O)CC(=O)O (stereo unspecified)
inactive: locus YAL013W, strain DEP1, hits give low values 1.02 | locus YAL021C, strain ccr4, hits give low values 1.01 | locus YAL026C, strain drs2, hits give low values 0.982 | locus YAL030W, strain snc1, hits give low values 0.982 | locus YBL061C, strain skt5, hits give low values 0.977 | locus YBR009C, strain hhf1, hits give low values 1 | locus YBR021W, strain FUR4, hits give low values 0.992 | locus YBR023C, strain chs3, hits give low values 0.985 | locus YBR171W, strain sec66, hits give low values 0.981 | locus YBR229C, strain ROT2, hits give low values 1 | locus YBR231C, strain swc5, hits give low values 0.974 | locus YBR279W, strain paf1, hits give low values 0.998 | locus YCL011C, strain gbp2, hits give low values 0.978 | locus YCL016C, strain dcc1, hits give low values 0.96 | locus YCL029C, strain bik1, hits give low values 1 | locus YCL069W, strain vba3, hits give low values 0.981 | locus YCR088W, strain abp1, hits give low values 0.986 | locus YDL005C, strain med2, hits give low values 0.98 | locus YDL035C, strain GPR1, hits give low values 1.02 | locus YDL040C, strain nat1, hits give low values 0.982 | locus YDL074C, strain BRE1, hits give low values 1.01 | locus YDL101C, strain DUN1, hits give low values 1 | locus YDL134C, strain PPH21, hits give low values 1.01 | locus YDL185W, strain tfp1, hits give low values 0.996 | locus YDL192W, strain arf1, hits give low values 0.997 | locus YDR001C, strain nth1, hits give low values 0.975 | locus YDR069C, strain doa4, hits give low values 1.01 | locus YDR101C, strain arx1, hits give low values 0.983 | locus YDR137W, strain rgp1, hits give low values 0.972 | locus YDR150W, strain NUM1, hits give low values 1.01 | locus YDR159W, strain sac3, hits give low values 1.02 | locus YDR162C, strain NBP2, hits give low values 1 | locus YDR195W, strain ref2 0.96 | locus YDR297W, strain sur2, hits give low values 0.998 | locus YDR318W, strain mcm21, hits give low values 0.999 | locus YDR334W, strain swr1, hits give low values 0.969 | locus YDR335W, strain msn5, hits give low values 0.971 | locus YDR388W, hits give low values 1.01 | locus YDR392W, strain spt3, hits give low values 0.973 | locus YDR502C, strain sam2, hits give low values 1.02 | locus YEL003W, strain gim4, hits give low values 0.986 | locus YEL037C, strain rad23, hits give low values 0.969 | locus YEL061C, strain CIN8 (second series), hits give low values 0.981 | locus YEL061C, strain CIN8, hits give low values 1 | locus YER015W, strain faa2, hits give low values 0.977 | locus YER016W, strain bim1, hits give low values 0.965 | locus YER110C, hits give low values 0.991 | locus YER111C, strain swi4, hits give low values 0.96 | locus YER155C, strain BEM2 (second series), hits give low values 0.965 | locus YER155C, strain BEM2, hits give low values 0.995 | locus YER167W, strain BCK2, hits give low values 0.995 | locus YFR010W, strain ubp6, hits give low values 1 | locus YGL078C, strain dbp3, hits give low values 1 | locus YGL086W, strain mad1, hits give low values 0.998 | locus YGL167C, strain pmr1, hits give low values 0.98 | locus YGL173C, strain kem1, hits give low values 0.968 | locus YGL227W, strain vid30, hits give low values 0.985 | locus YGL240W, strain doc1, hits give low values 0.998 | locus YGL248W, strain PDE1, hits give low values 1 | locus YGL253W, strain hxk2, hits give low values 0.957 | locus YGR078C, strain PAC10, hits give low values 1 | locus YGR135W, strain pre9, hits give low values 0.994 | locus YGR229C, strain SMI1, hits give low values 1.02 | locus YGR252W, strain gcn5, hits give low values 1 | locus YHR013C, strain ard1, hits give low values 0.95 | locus YHR027C, strain rpn1, hits give low values 0.984 | locus YHR030C, strain SLT2, hits give low values 1 and 0.979 | locus YHR079C, strain IRE1 (second series), hits give low values 0.999 | locus YHR079C, strain IRE1, hits give low values 0.976 | locus YHR094C, strain hxt1, hits give low values 0.996 | locus YHR129C, strain ARP1, hits give low values 0.999 | locus YHR142W, strain chs7, hits give low values 0.968 | locus YHR200W, strain rpn10, hits give low values 1 | locus YIL066C, strain RNR3, hits give low values 1.02 | locus YIL073C, strain SPO22, hits give low values 1.04 | locus YIL125W, strain kgd1, hits give low values 1 | locus YIR030C, strain dcg1, hits give low values 0.998 | locus YJL092W, strain hpr5, hits give low values 0.984 | locus YJL095W, strain BCK1 (second series), hits give low values 0.974 | locus YJL095W, strain BCK1, hits give low values 1 and 0.989 | locus YJL115W, strain asf1, hits give low values 0.977 | locus YJL129C, strain trk1, hits give low values 0.983 | locus YJL134W, strain LCB3, hits give low values 1 | locus YJL154C, strain vps35, hits give low values 0.975 | locus YJL164C, strain tpk1, hits give low values 0.989 | locus YJL166W, strain qcr8, hits give low values 1.02 | locus YJL168C, strain set2, hits give low values 0.997 | locus YJL187C, strain SWE1 (second series), hits give low values 1.01 | locus YJR043C, strain POL32, hits give low values 1 | locus YJR066W, strain TOR1, hits give low values 0.929 | locus YJR075W, strain HOC1, hits give low values 1.01
